# Assay results from PubChem BioAssay (NCI).
# This is part of a sample that, as a whole, favours compounds with a hit. Of some 83,000 tested, about 20% had one in any assay.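 Percent growth is the endpoint: 0 to 100 indicates growth inhibition (40 means 60% inhibition), 0 means no net growth, and negative values indicate cell death.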 A number with no mark means an inactive call. The source made the active and inactive calls. The calls were made as follows: active = growth percent below 10; inactive = the rest.
# What was measured:
# Assay in all cases: NCI-60 one-dose screen, 48 h (100 = growth as untreated, 0 = no growth, -100 = all killed)
# [1] = system: MALME-3M melanoma; details: 10 µM unless noted
# [2] = system: MDA-MB-231 breast; details: 10 µM unless noted
# [3] = system: SF-268 CNS; details: 10 µM unless noted
# [4] = system: SF-295 CNS; details: 10 µM unless noted
# [5] = system: SF-539 CNS; details: 10 µM unless noted
# [6] = system: UACC-257 melanoma; details: 10 µM unless noted
# [7] = system: M14 melanoma; details: 10 µM unless noted
# [8] = system: HCT-15 colon; details: 10 µM unless noted
# [9] = system: HT29 colon; details: 10 µM unless noted
# [10] = system: SNB-75 CNS; details: 10 µM unless noted
# [11] = system: SNB-19 CNS; details: 10 µM unless noted
# [12] = system: U251 CNS; details: 10 µM unless noted
# [13] = system: PC-3 prostate; details: 10 µM unless noted
# [14] = system: UACC-62 melanoma; details: 10 µM unless noted
# [15] = system: LOX IMVI melanoma; details: 10 µM unless noted
# [16] = system: SK-MEL-28 melanoma; details: 10 µM
# [17] = system: SK-MEL-2 melanoma; details: 10 µM unless noted
# [18] = system: K-562 leukemia; details: 10 µM unless noted
# [19] = system: RXF 393 renal; details: 10 µM unless noted
# [20] = system: SK-MEL-5 melanoma; details: 10 µM unless noted
SMILES,growth [1],growth [2],growth [3],growth [4],growth [5],growth [6],growth [7],growth [8],growth [9],growth [10],growth [11],growth [12],growth [13],growth [14],growth [15],growth [16],growth [17],growth [18],growth [19],growth [20]
COc1ccc(-c2c(-c3ccc(OC)c(O)c3)cnc3ncnn23)cc1,111%,102%,101%,102%,98.6%,105%,106%,100%,108%,99.6%,102%,102%,105%,99%,99.8%,114%,107%,,,
Brc1ccc(Nc2nc3ccccc3nc2Nc2ccc(Br)cc2)cc1,,-80.4% (active),3.08% (active),-75.6% (active),-8.61% (active),-43% (active),-60.7% (active),-21% (active),-46.1% (active),-7.54% (active),16.6%,-58.5% (active),-0.436% (active),-16.2% (active),-87% (active),-44.2% (active),-58% (active),-20% (active),-32.9% (active),-85.6% (active)
CC(C)CCOc1ccc(-c2n[nH]c(C(F)(F)F)c2-c2cncc(C#N)c2)c(O)c1,-0.801% (active),1.43% (active),21.9%,0.826% (active),25.2%,-14% (active),22.5%,12%,48.9%,30.1%,13.1%,2.85% (active),1.74% (active),17.5%,5.15% (active),33.7%,-13.8% (active),,,
CCOc1c(Br)cc(C2C(C(=O)OC)=CN(C)C=C2C(=O)OC)cc1OC,,49.4%,68.1%,24%,94.2%,,,41%,6.47% (active),47.3%,89%,51%,60.7%,71.3%,54.9%,,65.7%,8.68% (active),64.2%,19.6%
COc1ccc(C2c3ccc4ccccc4c3Oc3ncn(CCCn4ccnc4)c(=N)c32)cc1OC (stereo not given),,69.2%,89.5%,-7.39% (active),67.8%,72.4%,49.6%,68.5%,20.7%,84.4%,79.2%,61%,52.6%,69.1%,35.9%,,81.4%,15.6%,73.2%,63.7%
COC(=O)C1(C)COP(=O)(Nc2ccc(OC)cc2)OC1 (stereo not given),116%,110%,103%,107%,104%,98.7%,102%,108%,101%,92.1%,103%,104%,99.8%,108%,96.3%,108%,96.4%,,113%,105%
COc1cc(/C=C/C(=O)N2c3ccccc3CC2C)c(OC)c2c1OCO2 (stereo not given),101%,92.2%,97%,83.6%,98.3%,100%,90.7%,69.8%,,97.2%,96.2%,87.6%,68.7%,84.5%,94.3%,90.7%,98.6%,,,
O=c1nc2sc3nc4ccccc4cc3cc-2s1,116%,108%,132%,104%,101%,98.8%,100%,104%,147%,116%,101%,115%,,116%,111%,110%,112%,,117%,100%
Cc1ccc2[nH]c(=O)cc(-n3nncc3Cn3c4ccccc4c4ccccc43)c2c1,93.5%,97.6%,86.4%,98.9%,94%,97.5%,105%,99%,113%,81.2%,,99.2%,92.8%,94.9%,98.2%,108%,103%,,,94.5%
COc1ccc(-c2nocc2-c2cccs2)cc1,106%,92.8%,101%,95.1%,101%,118%,111%,99.1%,114%,89.4%,102%,110%,101%,93.3%,108%,103%,103%,,,
O=C(Cc1ccccc1)NC(c1ccc(Cl)cc1)c1c(O)ccc2ccccc12 (stereo not given),,-15.7% (active),29.2%,-36.4% (active),40%,-9.13% (active),16.3%,15.4%,12.8%,40%,20.8%,1.3% (active),3.12% (active),5.84% (active),10.4%,36.6%,-3.92% (active),8.85% (active),-6.64% (active),-49.5% (active)
O=C(Nc1ccc(-c2nc3cc4ccccc4cc3[nH]2)cc1)c1cccc(Br)c1,,69.2%,37%,-36.3% (active),30.8%,42.3%,34.2%,22.3%,12.4%,66.2%,36.2%,25.9%,51.1%,39%,-6.26% (active),41.8%,49.4%,26.7%,29%,37.1%
COc1ccc(-c2cn3c(C(=O)Nc4ccccc4Cl)c(-c4ccccc4)c4c3n2CCCC4)cc1,,87.3%,93.1%,54.7%,87%,91.3%,73.6%,60.8%,26%,108%,96.6%,77.4%,72.8%,,,91.6%,104%,49.8%,109%,84%
CCOc1ccc2nc(C)cc(Nc3ccc(Br)cc3)c2c1,,109%,108%,110%,103%,103%,121%,82.2%,77.8%,89.7%,101%,98.1%,86.7%,103%,106%,108%,109%,87.6%,110%,97.1%
COc1ccc(C2NCCc3c2[nH]c2ccccc32)cc1CN1CCN(c2ccc(F)cc2)CC1 (stereo not given),,-32.5% (active),76.4%,-67.2% (active),58.8%,-39.9% (active),-30% (active),,-3.33% (active),24.4%,77.9%,26%,44.8%,12.5%,2.51% (active),67.9%,64.1%,17%,-9.51% (active),-40.7% (active)
COc1cc(C2C(C#N)=C(N)OC3=C2C(=O)c2ccccc2C3=O)cc(OC)c1O (stereo not given),54.7%,57.1%,42.2%,29.3%,0.132% (active),55.9%,21.1%,23.6%,65.1%,4.8% (active),37.3%,19.9%,18.9%,36.9%,25.5%,66.4%,21.1%,,,
O=C(O)c1cn(C2CC2)c2cc(N3CCN(C(=O)C[n+]4ccccc4)CC3)c(F)cc2c1=O,99.5%,105%,95.3%,101%,95.1%,101%,106%,102%,109%,97.2%,99.4%,92.4%,106%,105%,98.1%,112%,96.5%,,,101%
O=C(c1ccccc1)N(C(=S)NCCc1ccc(Cl)cc1)c1ccccc1,,112%,96.2%,113%,104%,95.8%,101%,86.2%,101%,118%,104%,87.6%,83.3%,96.9%,68.2%,113%,99.9%,58.1%,,98.3%
COc1cc2c(cc1OC)C(=O)C(CC1CCN(C(=O)Nc3ccc(C)cc3)CC1)C2 (stereo not given),91.1%,76.7%,96.8%,96.5%,92.8%,119%,97.5%,94.5%,107%,88.4%,95.2%,106%,88.6%,79.9%,96.9%,99.1%,97.9%,,,
O=C(CCN1C(=O)c2ccccc2C1=O)Nc1ccc(Cl)cc1,,114%,73.6%,28.4%,86.5%,98.2%,92.7%,61.7%,44.4%,94.5%,,62.2%,71.7%,87.4%,60.2%,117%,98.7%,60.7%,,81%
CC1=CCC(OC(=O)C(C)(C)CCC(O)(C(=O)OC2(C(C)C)CCC3(C)OC3C2)C(C)C)(C(C)C)CC1 (stereo not given),-84.1% (active),-63.1% (active),-74.5% (active),-92.2% (active),-97.3% (active),-57.6% (active),-81% (active),-59.8% (active),,-98% (active),-97.2% (active),-98.8% (active),,-94.2% (active),-90.5% (active),-96.9% (active),-91.6% (active),,-91.2% (active),-97.2% (active)
N[C@@H](CC/[N+]([O-])=N/O)C(=O)O,101%,102%,95.9%,110%,95%,112%,102%,104%,99.8%,113%,97.8%,94.9%,102%,98.4%,104%,106%,107%,,,
COc1cc(C2C(C#N)=C(N)OC3=C2C(=O)c2ccccc2C3=O)cc(OC)c1OC (stereo not given),47.8%,36.4%,39.5%,23.2%,-19.6% (active),50.5%,12.3%,20.1%,106%,7.57% (active),34.2%,17.9%,19%,25.9%,27.4%,58.1%,-2.31% (active),,,
Cc1ccc(Nc2nc(N)c3ccccc3n2)cc1Cl,,27.2%,78.5%,,81.5%,108%,,,27.4%,95.2%,84.4%,61.8%,60.4%,53.9%,40.4%,102%,50.9%,51.3%,80.4%,60.2%
CCCCc1c(CCC)c(=N)c2ccccc2n1C,,43.2%,81.4%,9.89% (active),74.1%,30.8%,,44.5%,26.6%,96.8%,111%,59.3%,77.2%,97.9%,59%,72.2%,101%,8.23% (active),90.9%,78%
O=C(c1ccccc1)N(C(=S)NCCc1ccc(Cl)cc1)c1ccc(Cl)cc1,,91.7%,33.2%,68.3%,36.9%,71.2%,71.2%,47.6%,37.6%,74.8%,59.3%,47.8%,66.2%,76.8%,-16.6% (active),42.8%,40.7%,4.72% (active),,67.2%
CN(CCc1ccccc1)C(=S)N(C(=O)c1ccc([N+](=O)[O-])cc1)c1ccc(Cl)cc1,,101%,91.7%,110%,92.6%,101%,94.8%,83.9%,92.7%,97.2%,101%,90.4%,77.5%,92%,61.3%,95.2%,87.9%,40.6%,,98.3%
Cc1cccc(NC(=O)c2sc3nc4c(cc3c2N)CCCC4)c1C,45.7%,38.6%,34.9%,6.95% (active),-12.2% (active),66.3%,4.97% (active),16.2%,2.81% (active),10.8%,26.2%,15.1%,21.2%,38.7%,42.3%,68.5%,49.1%,,,
COc1ccc(N2C(=O)CC(c3cc(OC)c(OC)c(OC)c3)C3C2=NC(=O)N3C)cc1 (stereo not given),105%,109%,100%,101%,97.9%,98.2%,105%,,104%,99.5%,102%,110%,100%,104%,103%,108%,116%,,,
Cn1c(C(=O)c2cccc3ccccc23)nc2ccccc21,,29.1%,2.01% (active),,-1.45% (active),-7.56% (active),-45.9% (active),29.4%,20.7%,38.9%,10.3%,5.7% (active),27.7%,-27.2% (active),2.82% (active),40.8%,9.69% (active),7.22% (active),13.5%,-38.1% (active)
